Laboratory results published in article PMC7862700, “An all-to-all approach to the identification of sequence-specific readers for epigenetic DNA modifications on cytosine”.

Experiments:
Assay in all cases: DAPPL (digital affinity profiling via proximity ligation, sequencing); 10 mM Tris-HCl pH 7.5, 50 mM NaCl, 1 mM DTT, 4% glycerol, room temperature, 30 min; GST-TFs on glutathione beads, 16-mer random dsDNA library, 0.1% formaldehyde crosslink after washing; high values mean tight binding
FLI1 = biological target: T1, FLI1 (Homo sapiens, UniProt Q01543 1-452); settings: protein: recombinant; tags: N-terminal GST; dsDNA, one strand shown
T1 sequence: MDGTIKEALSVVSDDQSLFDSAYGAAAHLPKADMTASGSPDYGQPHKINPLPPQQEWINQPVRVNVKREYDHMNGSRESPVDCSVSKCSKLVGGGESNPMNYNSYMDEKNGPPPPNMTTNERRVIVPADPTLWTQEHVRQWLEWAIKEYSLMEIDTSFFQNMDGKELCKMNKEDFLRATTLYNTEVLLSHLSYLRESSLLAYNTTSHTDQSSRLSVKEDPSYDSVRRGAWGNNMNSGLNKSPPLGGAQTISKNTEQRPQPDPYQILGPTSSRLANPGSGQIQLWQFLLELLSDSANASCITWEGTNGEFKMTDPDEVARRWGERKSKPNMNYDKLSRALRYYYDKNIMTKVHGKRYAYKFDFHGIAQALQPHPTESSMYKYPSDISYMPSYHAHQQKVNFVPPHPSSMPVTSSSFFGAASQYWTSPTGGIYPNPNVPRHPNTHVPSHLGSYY
How it was run: (§1)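 Pools of DNA-barcoded human transcription factors, expressed in yeast as GST fusions on glutathione beads and combined with a tag-only sample, were incubated with 200 nmole of a 16-mer random double-stranded DNA library. Incubation took 30 min at room temperature in Tris/NaCl/DTT/glycerol buffer and was followed by washing, 0.1% formaldehyde crosslinking, proximity ligation (BsaI/T4 ligase, 1 h, 37 °C), PCR amplification and sequencing on an Illumina NextSeq500. Binding signal is the ratio of a hexamer's read frequency for a factor to its frequency for the tag-only sample.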

ELK1 = biological target: T2, ELK1 (Homo sapiens, UniProt P19419 1-428); settings: protein: recombinant; tags: N-terminal GST; dsDNA, one strand shown
T2 sequence: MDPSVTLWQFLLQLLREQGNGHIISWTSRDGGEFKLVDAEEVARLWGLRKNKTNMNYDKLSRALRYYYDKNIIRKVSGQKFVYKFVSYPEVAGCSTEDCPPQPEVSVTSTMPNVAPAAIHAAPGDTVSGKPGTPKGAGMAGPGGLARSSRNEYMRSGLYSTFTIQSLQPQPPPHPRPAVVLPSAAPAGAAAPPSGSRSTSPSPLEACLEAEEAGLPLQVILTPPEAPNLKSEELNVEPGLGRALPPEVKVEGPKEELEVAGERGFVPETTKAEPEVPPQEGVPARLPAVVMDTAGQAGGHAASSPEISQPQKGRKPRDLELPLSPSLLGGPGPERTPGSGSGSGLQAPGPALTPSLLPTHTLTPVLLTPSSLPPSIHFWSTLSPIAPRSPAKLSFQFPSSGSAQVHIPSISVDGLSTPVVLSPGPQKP
How it was run: as §1

GABPA = biological target: T3, GABPA (Homo sapiens, UniProt Q06546 1-454); settings: protein: recombinant; tags: N-terminal GST; dsDNA, one strand shown
T3 sequence: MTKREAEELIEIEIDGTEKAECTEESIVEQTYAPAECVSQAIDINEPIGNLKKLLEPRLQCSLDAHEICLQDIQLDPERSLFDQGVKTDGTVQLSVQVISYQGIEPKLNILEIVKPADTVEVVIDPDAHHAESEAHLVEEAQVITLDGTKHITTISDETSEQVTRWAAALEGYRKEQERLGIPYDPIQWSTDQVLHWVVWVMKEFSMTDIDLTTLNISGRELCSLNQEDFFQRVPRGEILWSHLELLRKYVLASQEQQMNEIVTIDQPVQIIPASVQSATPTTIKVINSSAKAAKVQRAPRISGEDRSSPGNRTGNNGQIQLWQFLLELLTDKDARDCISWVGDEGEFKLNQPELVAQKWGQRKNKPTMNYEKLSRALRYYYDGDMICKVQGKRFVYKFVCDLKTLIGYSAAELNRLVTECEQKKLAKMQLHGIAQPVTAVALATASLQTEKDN
How it was run: as §1

ERG = biological target: T4, ERG (Homo sapiens, UniProt P11308 1-479); settings: protein: recombinant; tags: N-terminal GST; dsDNA, one strand shown
T4 sequence: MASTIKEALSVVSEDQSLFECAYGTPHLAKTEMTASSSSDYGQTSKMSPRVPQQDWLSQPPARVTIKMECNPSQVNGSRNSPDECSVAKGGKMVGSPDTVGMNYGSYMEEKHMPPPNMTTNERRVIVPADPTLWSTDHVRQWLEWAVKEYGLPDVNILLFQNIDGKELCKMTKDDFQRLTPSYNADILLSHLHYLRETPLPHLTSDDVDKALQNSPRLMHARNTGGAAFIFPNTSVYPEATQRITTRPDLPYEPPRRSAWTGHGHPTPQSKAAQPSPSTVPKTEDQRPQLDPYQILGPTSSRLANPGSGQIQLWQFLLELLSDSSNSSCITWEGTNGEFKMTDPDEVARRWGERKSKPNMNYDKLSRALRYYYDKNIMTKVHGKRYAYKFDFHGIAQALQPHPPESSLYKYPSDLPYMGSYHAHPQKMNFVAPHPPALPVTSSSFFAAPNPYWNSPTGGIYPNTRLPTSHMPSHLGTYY
How it was run: as §1

ELF1 = ELF1 (Homo sapiens, UniProt P32519 1-619); settings: protein: recombinant; tags: N-terminal GST; dsDNA, one strand shown
How it was run: as §1

EHF = biological target: T5, EHF (Homo sapiens, UniProt Q9NZC4 1-300); settings: protein: recombinant; tags: N-terminal GST; dsDNA, one strand shown
T5 sequence: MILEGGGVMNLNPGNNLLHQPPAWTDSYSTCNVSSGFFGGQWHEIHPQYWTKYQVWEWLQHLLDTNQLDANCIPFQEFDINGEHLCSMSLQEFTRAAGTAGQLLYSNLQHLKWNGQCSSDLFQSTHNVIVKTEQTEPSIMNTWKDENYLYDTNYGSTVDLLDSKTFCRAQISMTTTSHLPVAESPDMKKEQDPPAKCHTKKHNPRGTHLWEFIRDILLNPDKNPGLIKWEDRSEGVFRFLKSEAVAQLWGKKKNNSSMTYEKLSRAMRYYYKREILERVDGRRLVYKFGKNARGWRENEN
How it was run: as §1

SPI1 = SPI1 (Homo sapiens, UniProt P17947 1-270); settings: protein: recombinant; tags: N-terminal GST; dsDNA, one strand shown
How it was run: as §1

SPIB = SPIB (Homo sapiens, UniProt Q01892 1-262); settings: protein: recombinant; tags: N-terminal GST; dsDNA, one strand shown
How it was run: as §1

ELK3 = biological target: T6, ELK3 (Homo sapiens, UniProt P41970 1-407); settings: protein: recombinant; tags: N-terminal GST; dsDNA, one strand shown
T6 sequence: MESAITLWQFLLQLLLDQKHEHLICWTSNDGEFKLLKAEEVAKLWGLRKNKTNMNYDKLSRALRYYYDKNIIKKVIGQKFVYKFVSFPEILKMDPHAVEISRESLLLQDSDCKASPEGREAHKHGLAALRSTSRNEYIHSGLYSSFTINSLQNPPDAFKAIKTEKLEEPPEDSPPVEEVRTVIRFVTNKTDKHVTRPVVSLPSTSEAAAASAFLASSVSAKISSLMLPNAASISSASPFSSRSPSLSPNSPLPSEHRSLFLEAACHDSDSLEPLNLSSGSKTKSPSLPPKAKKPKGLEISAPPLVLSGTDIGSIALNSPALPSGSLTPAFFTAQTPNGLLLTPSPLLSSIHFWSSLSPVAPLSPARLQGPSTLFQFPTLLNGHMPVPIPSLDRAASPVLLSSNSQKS
How it was run: as §1

FEV = biological target: T7, FEV (Homo sapiens, UniProt Q99581 1-238); settings: protein: recombinant; tags: N-terminal GST; dsDNA, one strand shown
T7 sequence: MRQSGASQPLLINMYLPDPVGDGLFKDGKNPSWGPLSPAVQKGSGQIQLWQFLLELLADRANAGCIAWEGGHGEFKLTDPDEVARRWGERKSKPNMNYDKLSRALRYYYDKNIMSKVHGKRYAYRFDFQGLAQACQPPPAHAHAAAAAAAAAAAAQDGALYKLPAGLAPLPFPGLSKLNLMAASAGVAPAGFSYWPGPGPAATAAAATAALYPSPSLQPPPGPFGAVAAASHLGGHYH
How it was run: as §1

ETV5 = ETV5 (Homo sapiens, UniProt P41161 1-510); settings: protein: recombinant; tags: N-terminal GST; dsDNA, one strand shown
How it was run: as §1

HSF1 = HSF1 (Homo sapiens, UniProt Q00613 1-529); settings: protein: recombinant; tags: N-terminal GST; chain copies: 3; dsDNA, one strand shown
How it was run: as §1

SPIC = biological target: T8, SPIC (Homo sapiens, UniProt Q8N5J4 1-248); settings: protein: recombinant; tags: N-terminal GST; dsDNA, one strand shown
T8 sequence: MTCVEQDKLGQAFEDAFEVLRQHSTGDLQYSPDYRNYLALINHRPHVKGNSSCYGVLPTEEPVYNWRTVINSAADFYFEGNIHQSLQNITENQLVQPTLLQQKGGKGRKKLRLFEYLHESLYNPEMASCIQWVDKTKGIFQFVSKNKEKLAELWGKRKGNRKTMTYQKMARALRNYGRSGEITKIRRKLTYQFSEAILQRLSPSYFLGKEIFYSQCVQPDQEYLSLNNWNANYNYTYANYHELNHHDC
How it was run: as §1

ELF4 = ELF4 (Homo sapiens, UniProt Q99607 1-663); settings: protein: recombinant; tags: N-terminal GST; dsDNA, one strand shown
How it was run: as §1

ELK4 = biological target: T9, ELK4 (Homo sapiens, UniProt P28324-2 1-405); settings: protein: recombinant; tags: N-terminal GST; dsDNA, one strand shown
T9 sequence: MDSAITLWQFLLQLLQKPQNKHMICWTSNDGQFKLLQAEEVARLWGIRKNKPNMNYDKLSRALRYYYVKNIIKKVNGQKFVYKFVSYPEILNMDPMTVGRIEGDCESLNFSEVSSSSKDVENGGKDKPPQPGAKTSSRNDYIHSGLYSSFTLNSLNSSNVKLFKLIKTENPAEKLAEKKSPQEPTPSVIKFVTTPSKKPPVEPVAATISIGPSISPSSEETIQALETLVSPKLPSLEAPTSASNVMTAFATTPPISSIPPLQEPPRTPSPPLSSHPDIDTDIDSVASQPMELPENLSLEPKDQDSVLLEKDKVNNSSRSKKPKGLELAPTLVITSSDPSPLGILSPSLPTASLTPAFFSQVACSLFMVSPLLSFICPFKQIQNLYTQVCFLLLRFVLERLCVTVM
How it was run: as §1

ETV2 = biological target: T10, ETV2 (Homo sapiens, UniProt O00321 1-342); settings: protein: recombinant; tags: N-terminal GST; dsDNA, one strand shown
T10 sequence: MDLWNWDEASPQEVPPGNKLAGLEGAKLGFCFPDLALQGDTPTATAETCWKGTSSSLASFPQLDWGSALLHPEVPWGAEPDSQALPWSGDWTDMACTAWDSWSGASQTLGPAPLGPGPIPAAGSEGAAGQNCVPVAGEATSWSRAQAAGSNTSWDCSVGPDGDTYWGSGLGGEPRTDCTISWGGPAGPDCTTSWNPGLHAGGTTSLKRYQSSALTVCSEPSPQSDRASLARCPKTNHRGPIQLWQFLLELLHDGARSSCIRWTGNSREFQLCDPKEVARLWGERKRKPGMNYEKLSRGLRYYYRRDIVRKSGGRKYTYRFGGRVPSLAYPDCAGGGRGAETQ
How it was run: as §1

ELF3 = biological target: T11, ELF3 (Homo sapiens, UniProt P78545 1-371); settings: protein: recombinant; tags: N-terminal GST; dsDNA, one strand shown
T11 sequence: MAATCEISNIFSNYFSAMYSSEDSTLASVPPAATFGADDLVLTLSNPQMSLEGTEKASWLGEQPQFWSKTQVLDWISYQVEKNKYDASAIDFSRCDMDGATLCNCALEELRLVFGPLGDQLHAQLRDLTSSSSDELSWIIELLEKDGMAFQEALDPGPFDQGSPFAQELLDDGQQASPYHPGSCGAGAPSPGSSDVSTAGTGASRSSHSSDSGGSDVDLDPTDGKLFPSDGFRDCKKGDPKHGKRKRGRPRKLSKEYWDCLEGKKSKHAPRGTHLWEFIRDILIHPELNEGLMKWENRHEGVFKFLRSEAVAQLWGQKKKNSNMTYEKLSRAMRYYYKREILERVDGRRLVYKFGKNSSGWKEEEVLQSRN
How it was run: as §1

CRX = CRX (Homo sapiens, UniProt O43186 1-299); settings: protein: recombinant; tags: N-terminal GST; dsDNA, one strand shown
How it was run: as §1

ETV1 = ETV1 (Homo sapiens, UniProt P50549 1-477); settings: protein: recombinant; tags: N-terminal GST; dsDNA, one strand shown
How it was run: as §1

Chain of CRX (O43186 whole entry): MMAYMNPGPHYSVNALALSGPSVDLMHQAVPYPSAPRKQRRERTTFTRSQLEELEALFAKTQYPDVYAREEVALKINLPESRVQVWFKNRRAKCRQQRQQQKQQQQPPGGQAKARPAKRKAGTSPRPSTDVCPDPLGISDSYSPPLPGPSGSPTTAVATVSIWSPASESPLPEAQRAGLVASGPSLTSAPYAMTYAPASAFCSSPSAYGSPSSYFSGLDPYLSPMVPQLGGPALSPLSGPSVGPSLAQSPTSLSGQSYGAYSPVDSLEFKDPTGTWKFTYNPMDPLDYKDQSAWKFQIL
Chain of SPIB (Q01892 whole entry): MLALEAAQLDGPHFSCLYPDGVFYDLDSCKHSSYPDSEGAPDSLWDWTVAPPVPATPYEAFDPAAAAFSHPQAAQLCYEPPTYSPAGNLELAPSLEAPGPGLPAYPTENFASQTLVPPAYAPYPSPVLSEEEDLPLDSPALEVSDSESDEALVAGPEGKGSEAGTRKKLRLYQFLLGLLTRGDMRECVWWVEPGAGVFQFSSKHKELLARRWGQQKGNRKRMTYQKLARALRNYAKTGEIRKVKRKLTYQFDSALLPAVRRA
Chain of HSF1 (Q00613 whole entry): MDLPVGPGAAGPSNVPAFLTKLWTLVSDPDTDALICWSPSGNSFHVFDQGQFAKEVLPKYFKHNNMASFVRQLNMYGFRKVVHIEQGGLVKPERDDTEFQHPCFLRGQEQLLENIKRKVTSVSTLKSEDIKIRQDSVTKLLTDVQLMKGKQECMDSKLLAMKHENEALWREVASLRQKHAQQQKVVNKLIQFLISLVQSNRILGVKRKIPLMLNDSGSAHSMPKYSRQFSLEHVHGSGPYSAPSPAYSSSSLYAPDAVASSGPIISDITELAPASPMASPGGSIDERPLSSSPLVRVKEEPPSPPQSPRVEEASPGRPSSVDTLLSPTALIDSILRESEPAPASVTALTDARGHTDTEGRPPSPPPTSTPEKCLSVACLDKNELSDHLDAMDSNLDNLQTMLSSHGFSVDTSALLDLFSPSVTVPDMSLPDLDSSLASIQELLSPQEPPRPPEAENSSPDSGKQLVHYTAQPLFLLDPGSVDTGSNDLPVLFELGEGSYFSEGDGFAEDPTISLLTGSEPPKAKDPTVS
Chain of ELF4 (Q99607 whole entry): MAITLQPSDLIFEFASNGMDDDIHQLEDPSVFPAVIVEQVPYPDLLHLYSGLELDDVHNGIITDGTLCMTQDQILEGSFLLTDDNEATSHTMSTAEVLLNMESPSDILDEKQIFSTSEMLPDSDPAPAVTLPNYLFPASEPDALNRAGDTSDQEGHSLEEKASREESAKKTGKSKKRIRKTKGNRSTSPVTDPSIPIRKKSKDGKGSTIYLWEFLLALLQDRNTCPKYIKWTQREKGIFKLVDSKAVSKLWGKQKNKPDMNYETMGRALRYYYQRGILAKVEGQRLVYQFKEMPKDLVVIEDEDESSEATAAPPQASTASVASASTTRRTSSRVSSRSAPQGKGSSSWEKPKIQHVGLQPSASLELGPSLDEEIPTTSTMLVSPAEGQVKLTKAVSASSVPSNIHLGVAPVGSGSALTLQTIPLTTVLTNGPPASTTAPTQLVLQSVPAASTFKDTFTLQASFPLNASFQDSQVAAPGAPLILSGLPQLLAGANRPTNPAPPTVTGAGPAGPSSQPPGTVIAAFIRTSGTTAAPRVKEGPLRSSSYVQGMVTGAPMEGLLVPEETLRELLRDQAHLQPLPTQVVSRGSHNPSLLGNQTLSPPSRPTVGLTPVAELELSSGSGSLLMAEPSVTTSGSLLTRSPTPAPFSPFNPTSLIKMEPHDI
Chain of ETV5 (P41161 whole entry): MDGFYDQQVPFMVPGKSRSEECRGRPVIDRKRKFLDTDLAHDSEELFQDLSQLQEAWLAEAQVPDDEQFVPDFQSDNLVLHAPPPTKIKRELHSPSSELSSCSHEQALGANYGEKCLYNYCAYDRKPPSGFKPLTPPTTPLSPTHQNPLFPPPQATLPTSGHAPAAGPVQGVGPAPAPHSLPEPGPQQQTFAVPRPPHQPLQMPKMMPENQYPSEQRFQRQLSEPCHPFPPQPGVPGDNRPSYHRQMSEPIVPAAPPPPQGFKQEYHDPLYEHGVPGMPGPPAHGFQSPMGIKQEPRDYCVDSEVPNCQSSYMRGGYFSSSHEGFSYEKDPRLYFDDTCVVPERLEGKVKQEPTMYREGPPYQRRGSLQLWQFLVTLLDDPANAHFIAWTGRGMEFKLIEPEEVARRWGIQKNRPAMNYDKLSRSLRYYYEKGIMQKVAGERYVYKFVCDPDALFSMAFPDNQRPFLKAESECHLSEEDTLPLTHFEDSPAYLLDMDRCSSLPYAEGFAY
Chain of ELF1 (P32519 whole entry): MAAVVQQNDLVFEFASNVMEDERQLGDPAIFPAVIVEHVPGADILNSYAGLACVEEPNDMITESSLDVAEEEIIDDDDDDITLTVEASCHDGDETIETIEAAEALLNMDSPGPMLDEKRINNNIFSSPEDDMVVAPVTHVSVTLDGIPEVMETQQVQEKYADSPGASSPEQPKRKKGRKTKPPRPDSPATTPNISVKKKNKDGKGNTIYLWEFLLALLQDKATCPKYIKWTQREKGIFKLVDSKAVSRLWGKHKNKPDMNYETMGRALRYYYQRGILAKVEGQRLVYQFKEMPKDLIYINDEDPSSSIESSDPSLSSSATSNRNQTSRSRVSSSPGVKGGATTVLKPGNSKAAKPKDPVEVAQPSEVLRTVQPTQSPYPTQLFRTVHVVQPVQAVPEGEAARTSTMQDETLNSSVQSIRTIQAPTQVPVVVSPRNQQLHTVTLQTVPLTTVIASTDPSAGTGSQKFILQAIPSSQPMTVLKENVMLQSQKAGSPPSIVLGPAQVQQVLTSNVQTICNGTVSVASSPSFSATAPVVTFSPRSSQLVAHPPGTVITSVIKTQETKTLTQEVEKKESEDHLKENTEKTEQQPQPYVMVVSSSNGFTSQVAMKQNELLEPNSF
Chain of ETV1 (P50549 whole entry): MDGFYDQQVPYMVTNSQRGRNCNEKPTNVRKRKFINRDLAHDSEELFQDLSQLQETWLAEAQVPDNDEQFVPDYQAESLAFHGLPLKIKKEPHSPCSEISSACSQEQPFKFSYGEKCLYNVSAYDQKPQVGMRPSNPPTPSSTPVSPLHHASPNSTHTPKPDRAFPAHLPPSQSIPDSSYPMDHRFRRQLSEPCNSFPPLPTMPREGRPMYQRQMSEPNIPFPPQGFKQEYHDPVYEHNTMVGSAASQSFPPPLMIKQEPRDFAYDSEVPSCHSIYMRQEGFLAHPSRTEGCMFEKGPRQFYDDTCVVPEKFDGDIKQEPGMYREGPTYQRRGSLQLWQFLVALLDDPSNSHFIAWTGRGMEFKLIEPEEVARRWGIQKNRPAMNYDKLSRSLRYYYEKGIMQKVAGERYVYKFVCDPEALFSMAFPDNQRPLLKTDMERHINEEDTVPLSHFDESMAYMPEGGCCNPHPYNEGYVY

Sequence: ACCCAT
- binding signal (FLI1): 1.18 fold enrichment (6-mer frequency, TF over GST control)
- binding signal (ELK1): 1.21 fold enrichment (6-mer frequency, TF over GST control)
- binding signal (GABPA): 1.33 fold enrichment (6-mer frequency, TF over GST control)
- binding signal (ERG): 1.23 fold enrichment (6-mer frequency, TF over GST control)
- binding signal (ELF1): 1.25 fold enrichment (6-mer frequency, TF over GST control)
- binding signal (EHF): 1.16 fold enrichment (6-mer frequency, TF over GST control)
- binding signal (SPI1): 1.17 fold enrichment (6-mer frequency, TF over GST control)
- binding signal (SPIB): 1.33 fold enrichment (6-mer frequency, TF over GST control)
- binding signal (ELK3): 1.24 fold enrichment (6-mer frequency, TF over GST control)
- binding signal (FEV): 1.17 fold enrichment (6-mer frequency, TF over GST control)
- binding signal (ETV5): 1.25 fold enrichment (6-mer frequency, TF over GST control)
- binding signal (HSF1): 1.05 fold enrichment (6-mer frequency, TF over GST control)
- binding signal (SPIC): 1.15 fold enrichment (6-mer frequency, TF over GST control)
- binding signal (ELF4): 1.25 fold enrichment (6-mer frequency, TF over GST control)
- binding signal (ELK4): 1.17 fold enrichment (6-mer frequency, TF over GST control)
- binding signal (ETV2): 1.18 fold enrichment (6-mer frequency, TF over GST control)
- binding signal (ELF3): 1.23 fold enrichment (6-mer frequency, TF over GST control)
- binding signal (CRX): 1.06 fold enrichment (6-mer frequency, TF over GST control)
- binding signal (ETV1): 1.19 fold enrichment (6-mer frequency, TF over GST control)
